These results are taken from PubChem BioAssay.

Active and inactive are the calls of the source.

The subject of experiment [1] is XIP peptide (Xip251-270) binding. Kind of experiment: small-molecule binders of XIP peptide, primary screen, biochemical, small-molecule microarray, fluorescence 635/667 nm, 0.1 µg/mL protein (AID 1182). Conditions: fluorescent protein binding, 635 nm, higher = more signal, called active from +8 up or from −8 down.
The subject of another experiment is XIP peptide (Xip251-270). As to the kind of experiment: small-molecule binders of XIP peptide, primary screen, biochemical, small-molecule microarray, fluorescence 635/667 nm, 0.5 µg/mL protein (AID 1183). Conditions: small-molecule microarray binding, fluorescence 635 nm; higher = more signal.
A short description of experiment [2]: Plasmodium falciparum growth inhibition, primary screen, strain 3D7, DAPI fluorescence, 100 nL (AID 1184).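 Further: parasites grown inside human red blood cells in medium with human serum.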 Conditions: P. falciparum 3D7 growth, 3 d, higher = more signal.
In experiment [3] the target is Homeobox protein Hox-A13 (Mus musculus) (UniProt Q62424). Kind of experiment: inhibitors of HoxA13-DNA binding, primary screen, biochemical, fluorescence polarization, labeled oligonucleotide (AID 1185). Conditions: 15 min, higher = more signal, called active from +8 up or from −8 down. In general terms: Fluorescence polarisation rises when a labelled molecule tumbles more slowly, as on binding a larger partner.
Chain of Homeobox protein Hox-A13 (Mus musculus) (Q62424 whole entry, looked up): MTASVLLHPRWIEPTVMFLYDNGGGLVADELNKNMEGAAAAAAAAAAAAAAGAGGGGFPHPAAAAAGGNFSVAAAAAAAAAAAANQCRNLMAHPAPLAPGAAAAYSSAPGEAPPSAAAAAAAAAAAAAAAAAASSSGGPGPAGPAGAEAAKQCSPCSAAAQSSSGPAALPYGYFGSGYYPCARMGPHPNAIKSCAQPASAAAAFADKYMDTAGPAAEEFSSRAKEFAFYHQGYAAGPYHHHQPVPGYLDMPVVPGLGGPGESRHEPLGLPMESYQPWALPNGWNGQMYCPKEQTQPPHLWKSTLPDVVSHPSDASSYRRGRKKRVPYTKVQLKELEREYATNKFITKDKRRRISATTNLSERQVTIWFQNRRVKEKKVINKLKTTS

As for `O=C1CCCC=C1C(O)COCc1ccccc1` (stereo not given), the composite z-score in experiment [1] is 0.253 (inactive); in the experiment on XIP peptide (Xip251-270), 0.269. Besides, the z-score was -0.674 in experiment [2] and -3.62 (inactive) in experiment [3].
Taken in the same sequence, the figures for `O=C1C=C[C@@H](O)[C@@H]2[C@@H]3C(=O)N(c4cccc(Oc5ccccc5)c4)C(=O)[C@@H]3CC[C@@H]12` were -0.0205 (inactive), 0.528, -1.46 and -0.827 (inactive).
Taken in the same sequence, the figures for `CO[C@@H](C1CCCCC1)[C@@H](C)[C@H](OCc1cccc(Br)c1)[C@@H](C)CO` were -0.0994 (inactive), -0.0791, -0.254 and -4.53 (inactive).
For the compound `O=C1CCCC=C1C(O)c1ccc([N+](=O)[O-])cc1` (stereo not given), the composite z-score in experiment [1] was -0.542 (inactive); in the experiment with XIP peptide (Xip251-270), 0.852. Further, the z-score in experiment [2] was 0.938; in experiment [3], 0.164 (inactive).
The like results for `CC(C)(C)N1C(=O)[C@H]2[C@H]3[C@H](O)[C@H](O)CC(=NNC(=O)OCc4ccccc4)[C@H]3CC[C@H]2C1=O` were, in that order, -0.401 (inactive), 0.764, -1.37 and -3.42 (inactive).
The like results for `COC(=O)CC=C[C@@H](C)[C@@H](C=NOC[C@@H](O)[C@H]1O[C@@H]2OC(C)(C)O[C@@H]2[C@H]1O)OC` were, in that order, -0.33 (inactive), -0.0618, 0.364 and 0.321 (inactive).
Taken in the same sequence, the figures for `CC(CCC(=O)OC[C@H]1O[C@H](C#Cc2ccccc2)C=C[C@@H]1Oc1ccc(C)cc1)=NO[C@@H](C)c1cc(-c2c(C)cc(C)cc2C)no1` were 0.0185 (inactive), -0.333, -1.36 and -1.88 (inactive).
As to `CCN1C(=O)[C@H]2[C@H]3[C@H](O)[C@H](O)CC(=NO[C@@H](C)c4cc(-c5c(C)cc(C)cc5C)no4)[C@@H]3CC[C@H]2C1=O`, the composite z-score in experiment [1] is 0.359 (inactive); with XIP peptide (Xip251-270) it was 0.811. In addition, the values for the z-score in experiment [2] and in experiment [3] were 0.563 and -6.73 (inactive), respectively.
As for `CCN1C(=O)[C@H]2[C@H]3[C@H](O)[C@H](O)CC(=NO[C@@H]4O[C@H](CO)[C@@H](O)[C@H](O)[C@H]4O)[C@H]3CC[C@H]2C1=O`, the figures for the composite z-score (in experiment [1]; in the experiment with XIP peptide (Xip251-270)) were -0.0195 (inactive) and 0.263, respectively. Further, the values for the z-score in experiment [2] and in experiment [3] were -0.0716 and -0.898 (inactive), respectively.
Taken in the same sequence, the figures for `Cc1cc(C)c(-c2cc([C@H](C)ON=C[C@@H](C)[C@H](OCc3ccccc3)C(C)C)on2)c(C)c1` were -0.0022 (inactive), -0.291, -0.317 and -0.415 (inactive).
Taken in the same sequence, the figures for `CO[C@@H](C(C)C)[C@@H](C)C1OC(=O)CC1O` (stereo not given in full) were 0.51 (inactive), 0.129, -1.69 and 0.186 (inactive).
Consider `CCOC(=O)CCN1C(=O)[C@H]2[C@H]3[C@H](O)[C@H](O)CC(=NO[C@@H]4O[C@H](CO)[C@@H](O)[C@H](O)[C@H]4O)[C@@H]3CC[C@H]2C1=O`, for which the composite z-score in experiment [1] was 0.557 (inactive); in the experiment on XIP peptide (Xip251-270), 0.632. For the same compound, the z-score in experiment [2] was 0.434; in experiment [3] it was 0.142 (inactive).
For `CC(C)CON=C1C[C@@H](O)[C@@H](O)[C@@H]2[C@@H]3C(=O)N(Cc4ccc5c(c4)OCO5)C(=O)[C@@H]3CC[C@@H]12`, the composite z-score in experiment [1] was -0.263 (inactive); in the experiment on XIP peptide (Xip251-270), -0.266. Also, the z-score in experiment [2] is -0.721; in experiment [3] it was -0.441 (inactive).
For `Cc1ccc2[nH]c3nc(CCCn4ccnc4-c4ccccc4)nnc3c2c1`, the results for the composite z-score (in experiment [1]; in the experiment with XIP peptide (Xip251-270)) were -0.0582 (inactive) and 0.623, respectively. The z-score in experiment [2] is -1.09; in experiment [3], -0.867 (inactive).
The like results for `O=C1C2=CC[C@H]3C(=O)N(c4ccc(F)cc4F)C(=O)[C@H]3[C@H]2[C@H](O)[C@@H]2O[C@H]12` were, in that order, -0.196 (inactive), 0.167, 0.569 and -0.318 (inactive).
Taken in the same sequence, the figures for `CC(CCC(=O)OC[C@H]1O[C@H](C#Cc2ccccc2)C=C[C@@H]1Oc1ccc(C)cc1)=NOC(C)CN1CCCc2nc(C)c(C)cc21` (stereo not given in full) were 0.687 (inactive), 0.529, -1.9 and -3.93 (inactive).
The like results for `CCN1C(=O)[C@H]2[C@H]3[C@H](O)[C@H](O)CC(=NO[C@@H]4O[C@H](COC(C)=O)[C@@H](OC(C)=O)[C@H](OC(C)=O)[C@H]4OC(C)=O)[C@@H]3CC[C@H]2C1=O` were, in that order, 0.369 (inactive), -0.191, 1.87 and -1.75 (inactive).
`COc1ccc(O[C@H]2C=C[C@@H](c3ccccc3)O[C@@H]2CO)cc1`: the composite z-score in experiment [1] was 0.0493 (inactive); in the experiment with XIP peptide (Xip251-270), 0.546. The z-score in experiment [2] was -0.672; in experiment [3], -1.6 (inactive).
Take `CCC1=NOC(CCC2CC(OC(=O)NCc3cccc4c3OCO4)CC3(CCCC(COC(=O)NCCc4ccc(Cl)cc4)O3)O2)C1` (stereo not given): the results for the composite z-score (in experiment [1]; with XIP peptide (Xip251-270)) were 0.214 (inactive) and 0.855, respectively. In addition, the z-score was -0.184 in experiment [2] and -2.58 (inactive) in experiment [3].
With `O=C1[C@H]2[C@H]3[C@H](O)[C@H](O)CC(=NO[C@@H]4O[C@H](CO)[C@@H](O)[C@H](O)[C@H]4O)[C@@H]3CC[C@H]2C(=O)N1C1CCCCC1`, the composite z-score in experiment [1] is -0.25 (inactive); in the experiment with XIP peptide (Xip251-270), 0.0473. Besides, the z-score is 0.0387 in experiment [2] and 0.719 (inactive) in experiment [3].
